Measured values: the supplement of paper PMC12645437, “Orthogonal IMiD-Degron Pairs Induce Selective Protein Degradation in Cells” (ACS Chemical Biology, 2025)
Over roughly 8,300 sequences, “log2 fold change of degron read counts, EGFP-low vs EGFP+ sorted cells (limma voom), compound-induced degradation” has its median near -1.1; the highest 2% begin near 3.2. This is one part of a sample in which the highest values are shown more often than they occur.

T1: CRBN, Q96SW2
T1 chain: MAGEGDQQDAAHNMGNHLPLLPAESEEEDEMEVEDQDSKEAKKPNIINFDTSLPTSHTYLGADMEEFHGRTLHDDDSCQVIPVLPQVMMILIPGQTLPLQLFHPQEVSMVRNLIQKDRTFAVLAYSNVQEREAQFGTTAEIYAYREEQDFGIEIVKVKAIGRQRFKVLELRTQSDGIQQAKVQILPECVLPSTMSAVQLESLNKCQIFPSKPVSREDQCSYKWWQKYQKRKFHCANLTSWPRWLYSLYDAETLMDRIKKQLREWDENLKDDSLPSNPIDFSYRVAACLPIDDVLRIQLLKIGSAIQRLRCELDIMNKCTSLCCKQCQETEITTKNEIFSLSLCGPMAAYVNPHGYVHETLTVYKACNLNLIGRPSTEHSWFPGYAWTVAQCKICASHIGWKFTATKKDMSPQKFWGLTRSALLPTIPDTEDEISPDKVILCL

B1: 46F_47R_49E_50I_52G_53R_54P_55F_67L_, Q9UKT9 (peptide)
chain: FRCEICGRPFTQKGNLLRHIKL
B2: 46F_47N_49P_50I_52G_53H_54T_55F_67L_, Q9UKT9 (peptide)
chain: FNCPICGHTFTQKGNLLRHIKL
B3: 46F_47F_49E_50I_52G_53R_54S_55F_67L_, Q9UKT9 (peptide)
chain: FFCEICGRSFTQKGNLLRHIKL
B4: 46F_47N_49E_50Q_52G_53A_54C_55F_67L_, Q9UKT9 (peptide)
chain: FNCEQCGACFTQKGNLLRHIKL
B5: 46F_47F_49P_50I_52G_53H_54D_55F_67L_, Q9UKT9 (peptide)
chain: FFCPICGHDFTQKGNLLRHIKL
B6: 46F_47L_49E_50I_52G_53A_54Y_55F_67L_, Q9UKT9 (peptide)
chain: FLCEICGAYFTQKGNLLRHIKL
B7: 46F_47F_49N_50I_52G_53A_54P_55F_67L_, Q9UKT9 (peptide)
chain: FFCNICGAPFTQKGNLLRHIKL
B8: 46F_47M_49N_50I_52G_53A_54P_55F_67L_, Q9UKT9 (peptide)
chain: FMCNICGAPFTQKGNLLRHIKL
B9: 46F_47H_49N_50Q_52G_53A_54P_55F_67L_, Q9UKT9 (peptide)
chain: FHCNQCGAPFTQKGNLLRHIKL
B10: 46F_47S_49N_50I_52G_53A_54P_55F_67L_, Q9UKT9 (peptide)
chain: FSCNICGAPFTQKGNLLRHIKL
B11: 46F_47Q_49N_50I_52G_53A_54P_55F_67L_, Q9UKT9 (peptide)
chain: FQCNICGAPFTQKGNLLRHIKL
B12: 46F_47A_49N_50I_52G_53A_54P_55F_67L_, Q9UKT9 (peptide)
chain: FACNICGAPFTQKGNLLRHIKL
B13: 46F_47D_49N_50I_52G_53A_54P_55F_67L_, Q9UKT9 (peptide)
chain: FDCNICGAPFTQKGNLLRHIKL
B14: 46F_47K_49N_50I_52G_53A_54P_55F_67L_, Q9UKT9 (peptide)
chain: FKCNICGAPFTQKGNLLRHIKL
B15: 46F_47H_49N_50I_52G_53A_54P_55F_67L_, Q9UKT9 (peptide)
chain: FHCNICGAPFTQKGNLLRHIKL
B16: 46F_47W_49E_50I_52G_53R_54F_55F_67L_, Q9UKT9 (peptide)
chain: FWCEICGRFFTQKGNLLRHIKL
B17: 46F_47V_49N_50Q_52G_53H_54R_55F_67L_, Q9UKT9 (peptide)
chain: FVCNQCGHRFTQKGNLLRHIKL
B18: 46F_47W_49P_50I_52G_53H_54T_55F_67L_, Q9UKT9 (peptide)
chain: FWCPICGHTFTQKGNLLRHIKL

Target: T1, CRBN, Q96SW2
Assay: log2 fold change of degron read counts, EGFP-low vs EGFP+ sorted cells (limma voom), compound-induced degradation; higher = more compound-induced degradation of the degron-EGFP fusion; degrons are variants of IKZF1/3 zinc finger 2; compound dose not given here
Settings: Jurkat, 18 h
Protocol: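 Pooled library of 8380 IKZF3 ZF2 degron mutants (positions 146-167 varied within the IKZF3 130-189 degron; only the varied core is printed, flanks not printed) fused to EGFP with IRES-mCherry, lentivirally expressed in Jurkat cells. mCherry+ cells were treated with one IMiD compound for 18 h (dose not stated) and FACS-sorted into EGFP-low and EGFP+ populations. Degron sequences were counted by NGS, and log2FC (EGFP-low vs EGFP+) was estimated by limma voom over 3 biological replicates.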

[1] = compound: compound 19 (5-tert-butyl-thalidomide)
[2] = compound: compound 22 (5-morpholino-thalidomide)
[3] = compound: compound 33 (diphenyl IMiD analogue)
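Further: pooled lentiviral library of zinc finger degron-EGFP fusions in mCherry-positive Jurkat cells, FACS-sorted after compound exposure, with degron abundance counted by next-generation sequencing.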

| Sequence | log2 fold change of degron read counts [1] | log2 fold change of degron read counts [2] | log2 fold change of degron read counts [3] | log2 fold change of degron read counts (compound: thalidomide) |
| --- | --- | --- | --- | --- |
| B1 | -0.208 | 1.72 | 2.22 | 2.06 |
| B2 | -2.31 | -2.29 | -2.08 | -2.24 |
| B3 | 0.599 | 0.147 | -0.0546 | -0.893 |
| B4 | -1.28 | -2.78 | -2.07 | -2.41 |
| B5 | -2.5 | -3.06 | -2.39 | -2.25 |
| B6 | 0.402 | -0.763 | 0.888 | 1.03 |
| B7 | 3.82 | 3.29 | 1.81 | 0.893 |
| B8 | 2.52 | 3.05 | 3.24 | 2.42 |
| B9 | -0.273 | -1.39 | -1.33 | -1.72 |
| B10 | 2.52 | 2.26 | 1.18 | 1.71 |
| B11 | 2.35 | 3.09 | 1.74 | 3.71 |
| B12 | 3 | 2.25 | 0.28 | 1.19 |
| B13 | 0.00765 | 0.55 | -0.25 | 0.701 |
| B14 | 1.75 | 0.553 | -1.66 | 1.84 |
| B15 | 3.64 | 3.01 | 1.94 | 1.11 |
| B16 | 1.04 | 1.16 | 0.269 | -0.94 |
| B17 | -2.83 | -3 | -2.59 | -2.33 |
| B18 | -1.68 | -1.6 | -1.41 | -2.18 |
